Assay results as given in PubChem BioAssay AID1903 (Southern Research Specialized Biocontainment Screening …, 2009).
The whole screen tested about 310,000 compounds, of which about 1,200 (0.39%) were called active. Not all results are given here. Entries with a potency or affinity are not part of this list. Unmarked numbers belong to inactive results. No rule for the calls is given here.

The compounds below were run against Large T antigen (Simian virus 40) (UniProt P03070) (assay: TAg ATPase/helicase activity blockers – biochemical (AID 1903)). Conditions: SV40 large T antigen ATPase/helicase inhibition assay; at 20 µM; active compounds read high.
Chain of Large T antigen (Simian virus 40) (P03070 whole entry, looked up): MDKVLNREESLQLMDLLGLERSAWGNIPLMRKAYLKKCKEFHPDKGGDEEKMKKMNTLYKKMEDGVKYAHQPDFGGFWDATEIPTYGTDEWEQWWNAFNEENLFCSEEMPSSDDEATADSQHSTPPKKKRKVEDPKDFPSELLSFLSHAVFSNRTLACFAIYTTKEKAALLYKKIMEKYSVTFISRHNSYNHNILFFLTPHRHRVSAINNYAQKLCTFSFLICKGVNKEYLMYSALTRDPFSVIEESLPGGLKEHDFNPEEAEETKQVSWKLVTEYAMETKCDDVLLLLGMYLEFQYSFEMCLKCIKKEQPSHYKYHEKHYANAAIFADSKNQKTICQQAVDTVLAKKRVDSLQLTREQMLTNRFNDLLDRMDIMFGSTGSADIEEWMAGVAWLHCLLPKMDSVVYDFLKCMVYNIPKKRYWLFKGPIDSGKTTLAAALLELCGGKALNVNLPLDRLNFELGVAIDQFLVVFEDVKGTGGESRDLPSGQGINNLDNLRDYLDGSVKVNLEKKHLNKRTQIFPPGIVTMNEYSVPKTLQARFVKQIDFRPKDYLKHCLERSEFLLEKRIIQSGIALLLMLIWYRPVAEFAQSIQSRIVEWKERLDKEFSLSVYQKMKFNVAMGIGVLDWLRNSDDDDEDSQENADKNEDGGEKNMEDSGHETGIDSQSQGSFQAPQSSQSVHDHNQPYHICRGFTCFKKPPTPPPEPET

SMILES	inhibition
CS(=O)(=O)N1CCc2cc(S(=O)(=O)N3CCCCC3)ccc21	11.4%
COc1ccc(C(C)=O)cc1COc1ccc(Cl)cc1Cl	1.32%
Cc1ccc(S(=O)(=O)N(CC(=O)Nc2cccnc2)c2cccc(Br)c2)cc1	14.9%
Cc1cc(C)nc(Nc2ccc(O)cc2)n1	45.6%
Oc1ccc(Nc2nnc(-c3ccc(O)cc3)c3ccccc23)cc1	20.3%
Oc1ccc(Nc2nc3ccccc3nc2Nc2ccc(O)cc2)cc1	35%
Cc1cc(C)nc(Nc2ccc(C(=O)O)cc2)n1	3.63%
O=C(OC1CCCCC1=O)c1cccc(S(=O)(=O)N2CCOCC2)c1 (configuration not stated)	1.22%
CC(=O)Nc1cccc(-c2csc(NCc3ccco3)n2)c1	13.3%
CCOC(=O)C1=C(C)Nc2nc(C)nn2C1c1cc(OC)ccc1OC (configuration not stated)	5.76%
Nc1cccc2c3c(oc12)CCCC3	4.56%
O=C(Nc1ccc(-c2ccc3nncn3n2)cc1)C1CCCC1	0.86%
CCC(C)N(C(=O)COC(=O)c1ccccc1SCC(=O)N1CCCC1)C1CCS(=O)(=O)C1 (configuration not stated)	1.39%
c1ccc(Cn2nnnc2CN2CCN(c3ncccn3)CC2)cc1	0.78%
CCCc1cc(C(N)=O)c(NC(=O)c2cc(C)on2)s1	8.78%
Cc1csc(C(=O)NCC(=O)NNC(=O)c2cccc(Cl)c2)c1	0.72%
CCn1nc(C(=O)Nc2nc3ccc(C)cc3s2)c2ccccc2c1=O	0.39%
COc1cc(/C=N/NC(=O)NC2CCCCC2)cc(OC)c1O	31.1%
COc1cc(/C=N/NC(=O)NC23CC4CC(CC(C4)C2)C3)ccc1O	26.5%
COc1cc(/C=N/NC(=O)C2c3ccccc3Oc3ccccc32)ccc1O	13.3%
COc1cc(/C=N/NC(=O)CC(=O)NC2CCCCC2)ccc1O	26.4%

SMILES	inhibition
COc1ccc(C(CNC(=O)c2ccc(S(=O)(=O)Nc3ccc(F)cc3)cc2)N(C)C)cc1 (configuration not stated)	-1%
CC(=O)Nc1ccc(S(=O)(=O)NCCC(=O)OCC(=O)N2CCN(C(=O)c3ccco3)CC2)cc1	2.76%
COc1ccc(OC)c(-c2csc3nnc(SCC(=O)Nc4ccc(NC(C)=O)cc4)n23)c1	3.77%
C=CCC(C(=O)NC(C)c1ccccc1)C(=O)NC(C)c1ccccc1 (configuration not stated)	0.99%
CCOc1cc(NC(=O)c2ccccn2)c(OCC)cc1NC(=O)c1ccccc1	8.84%
CCOc1cc(N2C(=O)CC3CS(=O)(=O)CC32)c(OCC)cc1NC(=O)c1ccccc1 (configuration not stated)	-8.08%
CCCSc1nnc(N)s1	14.6%
CCN1C(=O)c2ccccc2Sc2ccc(C(=O)NCCC(C)C)cc21	18.1%
CCOC(=O)C1CCCN(S(=O)(=O)Cc2ccc(Cl)cc2)C1 (configuration not stated)	5.43%
Cc1ccc(NC(=O)C(=O)NN)cc1	4.15%
NNC(=O)C(=O)Nc1ccc(Cl)c(Cl)c1	4.78%
Cc1ccc(N=C2C(=O)Nc3ccc(Br)cc32)cc1	4.2%
COC(=O)CN1C(=O)C(C)(C)Oc2ccc(C(=O)Nc3ccccc3F)cc21	-0.69%
O=[N+]([O-])c1cc(/C=N\Nc2nc(-c3ccccc3)cs2)ccc1O	14.1%
Cc1csc(N/N=C/c2ccc([N+](=O)[O-])cc2)n1	12%
O=C(c1ccc2c(c1)OCCO2)C1CCN(S(=O)(=O)c2ccc(F)cc2)CC1	0.84%
S=c1[nH]nc(-c2cc(-c3ccccc3)n[nH]2)n1/N=C/c1cccs1	10.5%
Cc1cc(C)n(/N=C/c2c[nH]c3ccccc23)c(=O)c1	0.69%
Cc1nnc(C)n1/N=C/c1cccs1	13.5%
Fc1ccc(-c2n[nH]c(=S)n2/N=C/c2c[nH]c3ccccc23)cc1	1.41%
CCCCn1c(O)c(N=NC(=O)c2ccccc2NS(=O)(=O)c2cccs2)c2ccccc21	14.3%

SMILES	inhibition
O=c1ccc(S(=O)(=O)N2CCC(Cc3ccccc3)CC2)c[nH]1	7.63%
CN(CCNC(=O)CCNC(=O)Cn1ccc2ccccc2c1=O)Cc1ccccc1	15.1%
Nc1nc(SCc2cccc([N+](=O)[O-])c2)n[nH]1	4.99%
C=CCn1c(SCC(=O)c2ccc(OC)cc2)nnc1-c1cc2cccc(OC)c2o1	6.55%
CCn1c(SCC(=O)C(C)(C)C)nnc1-c1ccccc1OC	-1.72%
CCn1c(SCC(=O)c2ccc(C)cc2)nnc1-c1ccncc1	3.96%
CCn1c(SCC(=O)O)nnc1-c1ccccc1OC	1.77%
C=CCn1c(SCC(=O)Nc2ccc(C(=O)O)cc2)nnc1-c1cccnc1	8.53%
CCn1c(SCC(=O)OC)nnc1-c1ccc(C)cc1	22.5%
C=CCn1c(SCC(=O)Nc2ccc3c(c2)OCO3)nnc1-c1ccccc1OC	1.62%
C=CCn1c(SCC(=O)NC2CCCC2)nnc1-c1cccnc1	3.08%
O=C1OCc2cc(NC(=O)C3CCCCC3)ccc21	2.69%
COc1cccc(-c2cc(CC3(O)CCN(CCCc4ccccc4)CC3)on2)c1	8.74%
Cc1ccc(S(=O)(=O)N2CCN(S(=O)(=O)N(C)C)CC2)c(C)c1	3.46%
COc1ccc(-n2c(C)cc(-c3csc(NC(=O)c4ccc(S(=O)(=O)N(C)C)cc4)n3)c2C)cc1	11.5%
Cc1c(CC(=O)NCCCC(=O)O)c(=O)oc2cc3oc4c(c3cc12)CCCC4	10%
CC(C)CCNC(=O)C1CC(=O)N(C2CCCC2)C1 (configuration not stated)	-3.66%
S=C(NCC1CCCO1)Nc1ccc(Cl)c(Cl)c1 (configuration not stated)	13.5%
Cc1ccc(CCN2CC(C(=O)NCCCN3CCN(C)CC3)CC2=O)cc1 (configuration not stated)	3.28%
c1ccc(-n2nnnc2-n2nnc3ccccc32)cc1	9.04%
